Out of some 39,000 compounds screened, about 3,300 (8.5%) were called active. The full list was thinned out, with actives kept by preference.
System: HepG2
Test: cytotoxicity call (relative viability < 0.9)
Conditions: 10 µM

Compound	cytotoxicity call
C[C@@H]1CN([C@@H](C)CO)C(=O)c2cc(NC(=O)Nc3ccccc3)ccc2O[C@@H](C)CCCCO[C@@H]1CN(C)C(=O)Nc1cccc2ccccc12	inactive
Cn1sc(=O)n(Cc2ccccc2)c1=O	inactive
COc1cccc(C#Cc2ccc3c(c2)O[C@@H](CN(C)C(C)=O)[C@H](C)CN([C@@H](C)CO)S3(=O)=O)c1	inactive
Cn1c([N+](=O)[O-])cnc1COC(N)=O	inactive
COc1ccc(S(=O)(=O)N(C)C)cc1	inactive
C[C@H](CO)N1C[C@H](C)[C@@H](CN(C)Cc2ccc(C(=O)O)cc2)Oc2c(NC(=O)Nc3ccc(C(F)(F)F)cc3)cccc2C1=O	inactive
C[C@@H]1CN([C@H](C)CO)C(=O)c2cc(NC(=O)NC3CCCCC3)ccc2O[C@@H](C)CCCCO[C@@H]1CN(C)Cc1ccc(Cl)c(Cl)c1	inactive
C[C@H]1CN([C@@H](C)CO)C(=O)c2cc(NC(=O)Nc3ccc(C(F)(F)F)cc3)ccc2O[C@@H]1CN(C)Cc1ccc2c(c1)OCO2	active
COc1ccc(NC(=O)Nc2ccc3c(c2)CC(=O)N([C@@H](C)CO)C[C@@H](C)[C@H](CN(C)Cc2ccc(C(F)(F)F)cc2)O3)cc1	active
C[C@H](CO)N1C[C@H](C)[C@@H](CN(C)C(=O)Nc2ccccc2)Oc2ccc(NC(=O)Nc3cccc4ccccc34)cc2C1=O	inactive
C[C@@H]1CCCCO[C@@H](CN(C)S(=O)(=O)c2ccc(F)cc2)[C@H](C)CN([C@@H](C)CO)C(=O)c2cc(NC(=O)Nc3ccc(F)cc3)ccc2O1	inactive
CC(C)NC(=O)Nc1ccc2c(c1)C(=O)N([C@H](C)CO)C[C@H](C)[C@@H](CN(C)Cc1ccccc1)OCCCC[C@H](C)O2	inactive
O=C(O)c1n[nH]c2c1CCCC2	inactive
COc1ccc(NC(=O)Nc2ccc3c(c2)C(=O)N([C@H](C)CO)C[C@H](C)[C@H](CN(C)Cc2ccc(Oc4ccccc4)cc2)O3)cc1	inactive
C[C@H]1CN([C@@H](C)CO)C(=O)Cc2cc(NS(=O)(=O)c3ccc(F)cc3)ccc2O[C@@H]1CN(C)S(=O)(=O)c1ccccc1	inactive
C[C@@H]1CN([C@@H](C)CO)S(=O)(=O)c2ccc(C#CCN(C)C)cc2O[C@H]1CN(C)C	inactive

Compound	cytotoxicity call
C[C@@H]1CN([C@H](C)CO)S(=O)(=O)c2ccc(C#C[C@@H](C)O)cc2O[C@H]1CN(C)C(=O)C1CCCCC1	inactive
CCOC(=O)[C@@H](N)Cc1ccccc1	inactive
C[C@H](CO)N1C[C@H](C)[C@@H](CN(C)Cc2ccc(-c3ccccc3)cc2)Oc2ccc(NS(=O)(=O)c3ccc(Cl)cc3)cc2C1=O	active
C[C@H]1CCCN(C(=O)N2c3ccccc3Sc3ccccc32)C1	inactive
Cc1ccc(S(=O)(=O)Nc2ccc3c(c2)CC(=O)N([C@H](C)CO)C[C@H](C)[C@@H](CN(C)Cc2ccc(C(F)(F)F)cc2)O3)cc1	inactive
C[C@H](CO)N1C[C@H](C)[C@H](CN(C)C(=O)Nc2cccc3ccccc23)Oc2ncc(/C=C/c3ccccc3)cc2C1=O	inactive
COc1ccc(CN(C)C[C@@H]2OCCCC[C@H](C)Oc3ccc(NC(=O)Nc4ccc(F)cc4)cc3C(=O)N([C@@H](C)CO)C[C@H]2C)cc1	inactive
COc1ccc(C2=N[C@@H](c3ccc(Cl)cc3)[C@@H](c3ccc(Cl)cc3)N2C(=O)N2CCNC(=O)C2)c(OC(C)C)c1	active
CCOC(=O)c1c(CN2CCN(Cc3ccccc3)CC2)n(-c2ccccc2)c2cc(Br)c(OC)cc12	inactive
CC1(C)NC(=O)N(c2ccc([N+](=O)[O-])c(C(F)(F)F)c2)C1=O	inactive
C[C@H]1CN([C@@H](C)CO)C(=O)c2cccc(NS(=O)(=O)c3ccc(F)cc3)c2O[C@H]1CN(C)S(=O)(=O)c1ccc(F)cc1	inactive
C[C@@H]1CCCCO[C@@H](CN(C)CC2CCCCC2)[C@H](C)CN([C@H](C)CO)C(=O)c2cc(NC(=O)Nc3ccc4c(c3)OCO4)ccc2O1	inactive
COC1C(=O)C2(C)C(OC)CC3OCC3(OC(C)=O)C2C(OC(=O)c2ccccc2)C2(O)CC(OC(=O)C(O)C(NC(=O)OC(C)(C)C)c3ccccc3)C(C)=C1C2(C)C (centres undefined)	active
Cc1ccc(C(=O)Oc2ccc(/C=N/c3cccs3)cc2)cc1	active
O=C(CCCCCNC(=O)OCc1ccc(CO[C@H]2C[C@@H](c3coc4ccccc4c3=O)C=C(C(=O)N3CCN(Cc4ccccc4)CC3)O2)cc1)NO	inactive
C[C@H]1CN([C@@H](C)CO)C(=O)c2cccc(NS(C)(=O)=O)c2O[C@@H]1CN(C)C(=O)Nc1ccccc1	inactive

From the antibiotic and cytotoxicity screens of Wong et al. (2023)
